CYP2C9 inhib: inhibitors of human CYP2C9. CYP2C9 Supersomes, luciferin-H conversion, luminescence. inhibition, % at 5 µM. actives 20% (n = 96,000);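 active means blocking of liver enzyme CYP2C9 beyond about 50% at 5 µM, limit read from the data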
CYP2C19 activ: increases human CYP2C19 enzyme activity; P33261; activation factor at 5 µM; 96,000 tested, under 10 active; AID 1025; recombinant CYP2C19, luciferin-H EGE luminescence; hits give high values; 0 = fully inhibited enzyme, 1 = untreated enzyme;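 active means activation factor of at least 2 at 5 µM in the primary screen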;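 further: 0 = wells with 2.5 mM tranylcypromine and 1 = vehicle-only wells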
Target sequence (P33261 whole entry, looked up): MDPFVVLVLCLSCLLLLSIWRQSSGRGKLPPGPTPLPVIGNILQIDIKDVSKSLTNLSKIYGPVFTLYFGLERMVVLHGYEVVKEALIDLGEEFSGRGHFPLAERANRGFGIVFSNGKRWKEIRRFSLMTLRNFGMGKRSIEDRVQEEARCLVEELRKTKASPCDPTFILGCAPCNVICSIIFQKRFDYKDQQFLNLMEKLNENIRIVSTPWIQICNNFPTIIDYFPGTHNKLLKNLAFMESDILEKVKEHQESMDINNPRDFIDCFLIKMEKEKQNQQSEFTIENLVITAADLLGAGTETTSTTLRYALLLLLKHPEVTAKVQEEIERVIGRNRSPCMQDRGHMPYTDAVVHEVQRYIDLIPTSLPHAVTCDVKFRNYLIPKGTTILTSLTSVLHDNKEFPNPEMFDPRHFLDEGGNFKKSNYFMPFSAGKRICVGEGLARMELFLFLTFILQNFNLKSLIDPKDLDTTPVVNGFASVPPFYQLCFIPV
CYP2C9 act: increases human cytochrome P450 2C9 activity; P11712; recombinant CYP2C9, luciferin-H conversion, luminescence; hits give high values; factor 1 = untreated enzyme, 0 = blocked; activation factor at 5 µM; actives 1.4% (n = 96,000);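 active means activation factor of 2 or more for CYP2C9 at a 5 µM dose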;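 further: 0 = sulfaphenazole-blocked wells and 1 = vehicle-only wells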
PostGolgi ctrl: inhibits growth of the yeast control strain; actives 5% (n = 98,000); efflux-deficient yeast background strain, growth absorbance A615, 16 h; inhibition, % at 10 µM
PostGolgi yeast: growth inhibition of a yeast mutant, post-Golgi transport screen | actives 0.9% (n = 98,000) | AID 739 | post-Golgi transport phenotypic cell assay | inhibition, % at 10 µM;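 further: yeast cells grown in 1536-well plates; yeast grown about 18 h at 30C before absorbance read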
CYP2C19 inh: human CYP2C19 inhibition; P33261; CYP2C19 Supersomes, luciferin-H EGE luminescence, 30 min; inhibition, % at 5 µM; actives 21% (n = 96,000); AID 778;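 active means CYP2C19 inhibition above a set limit at 5 µM in the primary screen, cut at about 50% in these data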;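 further: plate controls were negative control wells for no effect and 2.5 mM tranylcypromine positive control for full effect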
* hit, by the source's call; / = no result shown. The list is not random: actives were taken first. Their share in the collection is about 32%. Unless noted, no stated cut-off is given here; in the data, active means inhibition above about 30%; inactive means the rest.

SMILES	CYP2C9 inhib	CYP2C19 activ	CYP2C9 act	PostGolgi ctrl	PostGolgi yeast	CYP2C19 inh
COCCN1C(=O)c2ccccc2C(C(=O)N2CCN(c3ccccc3)CC2)C1c1ccc(F)cc1 (stereo not given)	71*	0.8	0.3	2	-16	18
CCOc1ccc(-c2cn(CCC#N)cn2)cc1	41	0.3	0.6	11	2	65*
COc1cccc(C(c2nnnn2C(C)(C)C)N2CCN(C3CCCCC3)CC2)c1OC (stereo not given)	8	1	0.9	4	1	4
CCOC(=O)n1ccc(C(=O)Nc2ccccc2F)n1	19	0.9	0.8	27	0	7
CC1Cc2ccccc2N1C(=O)CSc1nnc2c(n1)[nH]c1ccccc12 (stereo not given)	46	0.4	0.5	20	0	55*
O=C(O)c1cccc(-n2cnnn2)c1	-4	1	1	9	0	-3
O=C(N1CCOCC1)N(CCN1CCOCC1)Cc1cccc(Cl)c1	-7	1	1.1	18	0	-1
Cc1cc2nnc(SC(C)C#N)n2c2ccccc12 (stereo not given)	/	/	/	-4	2	/
O=C(CN1C(=O)CSC1=O)NC1CCCCC1	/	/	/	9	8	/
COc1ccc(N2C(=O)CCC(C(=O)NCc3cccnc3)C2c2ccc(OC)c(OC)c2)cc1 (stereo not given)	16	0.8	0.8	-13	13	19
COc1ccc(C)cc1NC(=O)c1ccc(S(=O)(=O)N2CCOCC2)cc1	-264	1	3.6*	-1	0	5
COc1ccccc1C1=NOC(COC(=O)c2ccc3ccccc3n2)C1 (stereo not given)	-121	0.7	2.2*	-8	-1	35
COc1ccc(CNCC(O)(c2ccccc2)c2ccc(Cl)cc2)cc1 (stereo not given)	58*	0.2	0.4	16	3	82*
COc1cc2c(cc1OC)C(c1cccs1)N(C(=O)C(C)C)CC2 (stereo not given)	44	0.4	0.6	-4	0	63*
CC(=O)c1cccc(NC(=O)c2csc(-n3nc(C)cc3C(F)(F)F)n2)c1	56*	0.5	0.4	1	-1	51*
COc1ccc(/C=N/NC(N)=S)cc1OC(=O)c1ccccc1	47	0.9	0.5	0	-1	6
CCOC(=O)CNC(=O)Nc1cc(C(C)(C)C)nn1-c1ccccc1	28	0.7	0.7	-6	8	30
CCn1c(O)c(N=NC2=NC(=O)CS2)c2ccccc21	37	0.9	0.6	7	1	5
COc1ccc(-c2ccc(-c3nnc(-c4ccncc4)o3)cc2)cc1	35	0.5	0.7	-1	0	53*
CCCNS(=O)(=O)c1ccc(NC(=O)c2ccccn2)cc1	85*	0.4	0.1	1	-5	57*
CCOC(=O)C1=C(C)OC(N)=C(C#N)C1c1cc(OC)c2c(c1)OCO2 (stereo not given)	66*	0.2	0.3	4	-10	84*
CCOC(=O)CC1C(=O)NCCN1C(=O)Nc1ccccc1 (stereo not given)	6	0.7	0.9	3	-1	26
CCN1CCN(Cc2ccccc2NC(=O)Nc2ccc(C)cc2)CC1	18	1.1	0.8	35*	-3	-12
CCN=C1SC(CC(=O)Nc2sc3c(c2C#N)CCCC3)C(=O)N1CC (stereo not given)	53*	0.8	0.5	2	-13	20
O=C1C(Cl)=C(N2CCCCC2)C(=O)N1c1ccccc1	11	0.7	0.9	-4	1	25
COC(=O)C(C)Sc1nnc2n(-c3cccc(C)c3)c(=O)c3c4c(sc3n12)CCCC4 (stereo not given)	-13	1.1	1.1	5	0	-14
O=S(NCc1ccco1)C12CC3CC(CC(C3)C1)C2 (stereo not given)	/	/	/	12	-3	/
C/C(=C\C(=O)Nc1nccs1)c1ccccc1	28	0.6	0.7	14	5	39
CS(=O)(=O)N(CC(=O)NC1CCCC1)Cc1ccc(Cl)cc1	26	0.4	0.7	1	-2	58*
